Measurements: PubChem BioAssay (Tox21)
Inconclusive results are not listed. A call without a number means that no potency is given here. Activity calls are given as the source filed them. The call rests on the fitted dose curve; in most records, active means well fitted cell-killing curve with a large enough effect in the repeat runs; inconclusive means weak or mixed curves, or effect the other way; inactive means no such curve, though single readings can be large or run the other way.

Assay: qHTS assay to identify small molecule antagonists of the glucocorticoid receptor (GR) signaling pathway - cell viability counter screen (AID 720693); further: nearly all actives have a fitted effect of over 55% in size
Details: GR-bla HeLa viability, CellTiter-Glo luminescence, 18 h, with 5 nM dexamethasone present; series mostly up to 58.5 µM
Excerpt: National Center for Advancing Translational Sciences [NCATS]
NIH Chemical Genomics Center [NCGC]
U.S. Environmental Protection Agency [EPA]
National Institutes of Environmental Health Sciences [NIEHS]
National Toxicology Program [NTP]
U.S. Food and Drug Administration [FDA]
The Glucocorticoid receptor (GR) is one of the members of the nuclear receptor family of ligand-dependent transcription factors. GR plays a critical role in carbohydrate, protein and lipid metabolisms and programmed cell death. CellSensor GR-bla HeLa cell line (Invitrogen) contains a beta-lactamase reporter gene under the control of the glucocorticoid response element stably integrated into HeLa cells, a cervical cancer cell line that expresses glucocorticoid receptor. The activation of the reporter gene under culture conditions can be detected by fluorescence intensity. This cell line has been used to screen the Tox21 10K compound library and to identify the compounds that inhibit the GR signaling. The cytotoxicity of the Tox21 compound library against the GR-bla HeLa cell line was tested in parallel by measuring the cell viability using CellTiter-Glo assay in the same wells.
Tox21 Assay Protocol Summary:
The GR-bla HeLa cells were dispensed at 1500 cells/5 ul/well in 1536-well black wall/clear bottom plates using a Multidrop Combi (ThermoFisher Scientific, Waltham, MA) dispenser. After the assay plates were incubated at a 37 C/5% CO2 incubator for 4 hours, 23 nL of compounds dissolved in DMSO, positive controls or DMSO only was transferred to the assay plate by a pintool station (Kalypsys, San Diego, CA), followed by addition of 1 uL of dexamethasone (5 nM, final concentration in the well). The plates were incubated at 37 C for 18 hours. After 1 uL of LiveBLAzerTM B/G FRET substrate was added using a Flying Reagent Dispenser (Aurora Discovery, San Diego, CA), the plates were incubated at room temperature (RT) for 2 hours, and fluorescence intensity was measured by an Envision plate reader (PerkinElmer, Shelton, CT). After measurement of bla assay, 3 ul CellTiter-Glo (Promega, Madison, WI) was added to measure the cytotoxicity and the plates were then incubated at RT for 30 min. The luminescence was measured using a ViewLux (Perkin Elmer) plate reader.

Structure (SMILES)	Potency
Oc1ccc2c3c1O[C@H]1[C@@H](O)C=C[C@H]4[C@@H](C2)NCC[C@@]341	inactive
COP(=O)(OC)O/C(C)=C/C(=O)N(C)C	inactive
N#CN=C1SCCN1Cc1ccc(Cl)nc1	inactive
Cc1ccc(-c2nc3ccc(C)cn3c2CC(=O)N(C)C)cc1	inactive
BrCC1CO1 (stereo not given)	inactive
CCCOc1nn(C(=O)NS(=O)(=O)c2ccccc2C(=O)OC)c(=O)n1C	inactive
N#CN	inactive
Cc1cccc2sc3nncn3c12	inactive
CC(=O)OCC1=C(C(=O)O)N2C(=O)[C@@H](N)[C@H]2SC1	inactive
CCC(=O)c1ccc(Cl)cc1	inactive
CCN(CC)C1CCCCC1	inactive
CCCN1CCC[C@@H]2Cc3[nH]ncc3C[C@H]21	inactive
CCOC(=O)Nc1cccc(OC(=O)Nc2ccccc2)c1	inactive
C=CCCC#N	inactive
CC(C)(N)Cc1ccc(Cl)cc1	inactive
CC(C)(C)NC[C@H](O)c1ccc(O)cc1Cl	inactive
CCNP(=S)(OC)O/C(C)=C/C(=O)OC(C)C (stereo not given)	inactive
CCN(CC)CCOC(=O)C(O)(c1ccccc1)c1ccccc1	inactive
O=C(CCl)NCO	inactive
C=CC1(C)OC(=O)N(c2cc(Cl)cc(Cl)c2)C1=O (stereo not given)	inactive

Structure (SMILES)	Potency
O=[N+]([O-])c1cccc(CCl)c1	inactive
C#CCOC(=O)/C=C(C)/C=C/CC(C)CCCC(C)C (stereo not given)	inactive
CCOC1Oc2ccc(OS(C)(=O)=O)cc2C1(C)C (stereo not given)	inactive
CS(=O)(=O)Cl	inactive
Cn1c(N)nc2c3cccnc3ccc21	inactive
C=C(Cl)CSC(=S)N(CC)CC	inactive
CCOP(=O)(CN(CCO)CCO)OCC	inactive
COC(=O)c1ccccc1CS(=O)(=O)NC(=O)Nc1nc(OC)cc(OC)n1	inactive
CN(C)C(=O)Oc1cc(OC(=O)N(C)C)cc(C(O)CNC(C)(C)C)c1 (stereo not given)	inactive
N[C@@H]1C[C@H]1c1ccccc1	inactive
CCOC(=O)COc1ccc(Cl)cc1Cl	inactive
CCC1(c2ccccc2)CCC(=O)NC1=O (stereo not given)	inactive
O=P(O)(O)CN(CP(=O)(O)O)CP(=O)(O)O	inactive
c1cncc([C@@H]2CCCCN2)c1	inactive
CC[C@H](N)c1ccccc1	inactive
CC(C)NCC(O)c1ccc([N+](=O)[O-])cc1 (stereo not given)	inactive
COc1cccc(C=O)c1	inactive
CN(CCO)CCO	inactive
CCC(=O)OC1(c2ccccc2)CCN(C)CC1	inactive
CCCCCCCCBr	inactive
